Laboratory results: PMC5540273 (PLoS ONE, 2017)

Experiments:
Details in all cases: concentration: 1 μM, replicates: in singlicate; n = 1
ROCK1 = test system: ROCK1
ROCK2 = test system: ROCK2
ROS1 = test system: ROS1
[1] = test system: RPS6KA4(Kin.Dom.1-N-terminal)
[2] = test system: RPS6KA4(Kin.Dom.2-C-terminal)
[3] = test system: RPS6KA5(Kin.Dom.1-N-terminal)
[4] = test system: RPS6KA5(Kin.Dom.2-C-terminal)
[5] = test system: T1, RSK1(Kin.Dom.1-N-terminal)
T1 construct: gene RPS6KA1

[6] = test system: T2, RSK1(Kin.Dom.2-C-terminal)
T2 construct: gene RPS6KA1

[7] = test system: T3, RSK2(Kin.Dom.1-N-terminal)
T3 construct: gene RPS6KA3

[8] = test system: T4, RSK2(Kin.Dom.2-C-terminal)
T4 construct: gene RPS6KA3

[9] = test system: T5, RSK3(Kin.Dom.1-N-terminal)
T5 construct: gene RPS6KA2

[10] = test system: T6, RSK3(Kin.Dom.2-C-terminal)
T6 construct: gene RPS6KA2

[11] = test system: T7, RSK4(Kin.Dom.1-N-terminal)
T7 construct: gene RPS6KA6

[12] = test system: T8, RSK4(Kin.Dom.2-C-terminal)
T8 construct: gene RPS6KA6

S6K1 = test system: S6K1
SBK1 = test system: SBK1
SGK2 = test system: SGK2
SGK3 = test system: SGK3
SGK = test system: SGK
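Note: KINOMEscan kinase panel screen.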

| SMILES | %Inh (ROCK1) | %Inh (ROCK2) | %Inh (ROS1) | %Inh [1] | %Inh [2] | %Inh [3] | %Inh [4] | %Inh [5] | %Inh [6] | %Inh [7] | %Inh [8] | %Inh [9] | %Inh [10] | %Inh [11] | %Inh [12] | %Inh (S6K1) | %Inh (SBK1) | %Inh (SGK2) | %Inh (SGK3) | %Inh (SGK) |
| --- | --- | --- | --- | --- | --- | --- | --- | --- | --- | --- | --- | --- | --- | --- | --- | --- | --- | --- | --- | --- |
| Cl.c1ccc(-c2n[nH]cc2-c2ccnc(-c3ccc(CN4CCOCC4)cc3)c2)nc1 [GW776245] | 0% | 0% | 0% | 0% | 0% | 0% | 44% | 0% | 17% | 34% | 22% | 0% | 0% | 13% | 49% | 0% | 0% | 0% | 0% | 0% |
| COc1ccc(CNC(=O)NC2CCN(c3ccnc(Nc4cc(OC)c(OC)c(OC)c4)n3)C2)cc1 (centres unmarked) [GSK1379748] | 20% | 31% | 29% | 0% | 0% | 0% | 21% | 0% | 1% | 3% | 15% | 0% | 21% | 0% | 5% | 0% | 0% | 0% | 0% | 0% |
| CS(=O)(=O)c1ccc(-c2nc3n(c2-c2ccncc2)CCC3)cc1 [SKF-105942] | 0% | 0% | 2% | 1% | 0% | 0% | 0% | 27% | 0% | 4% | 5% | 15% | 0% | 0% | 9% | 17% | 5% | 0% | 10% | 0% |
| O=C(Nc1n[nH]c2nc(-c3nccs3)c(Br)cc12)C1CC1 [SB-742251] | 36% | 24% | 0% | 0% | 0% | 0% | 11% | 9% | 0% | 11% | 0% | 19% | 0% | 0% | 2% | 6% | 1% | 12% | 0% | 0% |
| COc1ccccc1-c1ccc2c(NC(=O)C3CC3)n[nH]c2n1 [SB-711239] | 23% | 6% | 10% | 9% | 0% | 13% | 12% | 11% | 0% | 0% | 7% | 0% | 0% | 4% | 22% | 7% | 68% | 4% | 3% | 0% |
| Fc1cc(Cl)ccc1Nc1ccnc2cc(-c3ccc(CN4CCCCC4)o3)ccc12 [GW560116] | 31% | 24% | 2% | 0% | 0% | 0% | 8% | 0% | 26% | 0% | 25% | 0% | 24% | 0% | 88% | 29% | 2% | 0% | 0% | 3% |
| O=S(=O)(c1ccc(-c2ccnc3[nH]ccc23)cc1)N1CCCC1 [GSK846226] | 81% | 82% | 12% | 5% | 56% | 8% | 76% | 8% | 54% | 18% | 0% | 0% | 38% | 0% | 35% | 5% | 4% | 0% | 0% | 0% |
| Clc1cc(Cl)cc(Nc2ccnc(Nc3cc(Cl)cc(Cl)c3)n2)c1 [GSK175726] | 4% | 0% | 37% | 0% | 0% | 8% | 9% | 1% | 26% | 0% | 7% | 0% | 4% | 13% | 22% | 0% | 9% | 0% | 13% | 3% |
| COc1ccc(Nc2nccc(-c3cccc(NC(=O)c4cc5cc(F)ccc5[nH]4)c3)n2)cc1 [GSK1229782] | 48% | 35% | 34% | 21% | 0% | 6% | 14% | 13% | 5% | 21% | 0% | 1% | 0% | 0% | 24% | 16% | 18% | 0% | 0% | 6% |
| Cl.NC(=O)c1cccc(Nc2nccc(Nc3ccc(Oc4cccc(Cl)c4)c(Cl)c3)n2)c1 [GW659008] | 0% | 0% | 0% | 0% | 0% | 5% | 11% | 0% | 0% | 8% | 16% | 0% | 18% | 0% | 19% | 0% | 0% | 0% | 0% | 0% |
